ELG1 DNA repair – ELG1-dependent DNA repair inhibition; HEK293T ELG1-luciferase reporter, luminescence, 16 h; DNA damage induced by 5-fluorouridine; Potency, µM (top dose mostly 46.1 µM), hits mostly inhibitors; AID 504467; 2.3% of 330,000 active; further: nearly all actives have a fitted effect of over 55% in size
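Cells (2,000 per well) received 5-fluorouridine plus test compound or DMSO and were incubated 16 hr at 37 °C, 5% CO2. Luciferase activity was read by luminescence 30 min after ONE-Glo addition; signal suppression marked inhibition of damage-induced ELG1 function.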
FLuc modulator – counter-screen for miR-21 project: firefly luciferase inhibitors or activators; P08659; purified FLuc, Km substrates, luminescence inhibition; Potency, µM (highest dose often 57.5 µM), usual class: inhibitors; 6.9% of 360,000 active; further: nearly all actives have a fitted effect of over 55% in size
Target sequence (P08659 whole entry, looked up): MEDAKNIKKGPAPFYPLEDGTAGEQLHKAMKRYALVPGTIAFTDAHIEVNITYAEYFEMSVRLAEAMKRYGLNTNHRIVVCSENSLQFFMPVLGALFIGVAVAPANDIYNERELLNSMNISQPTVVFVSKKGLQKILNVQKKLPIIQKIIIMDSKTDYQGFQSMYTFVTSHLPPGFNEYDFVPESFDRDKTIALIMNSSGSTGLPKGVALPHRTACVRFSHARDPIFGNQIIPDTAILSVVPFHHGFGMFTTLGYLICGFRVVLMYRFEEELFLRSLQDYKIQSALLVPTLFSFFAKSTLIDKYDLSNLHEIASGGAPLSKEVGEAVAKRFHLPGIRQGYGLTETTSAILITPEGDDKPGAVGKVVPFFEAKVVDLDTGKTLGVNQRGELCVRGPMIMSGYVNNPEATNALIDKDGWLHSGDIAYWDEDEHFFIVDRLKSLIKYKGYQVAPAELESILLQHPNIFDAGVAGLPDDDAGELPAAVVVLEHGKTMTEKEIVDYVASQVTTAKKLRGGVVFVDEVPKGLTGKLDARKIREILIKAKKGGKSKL
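Biochemical qHTS of compounds, final roughly 60 µM downward over six points, against 10 nM purified firefly luciferase using Km concentrations of substrates (10 uM D-luciferin, 10 uM ATP) in Tris acetate pH 7.5 buffer; luminescence output.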
NPC1 promoter act – activates the NPC1 promoter; Huh7 NPC1 promoter luciferase reporter, 24 h; Potency, µM (top dose mostly 9.22 µM), usual class: activators; 2.4% of 320,000 active; further: nearly all actives have a fitted effect of over 60% in size
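Cells: Huh7 expressing luciferase under the NPC1 promoter, 1500/well. Seeded 2 h, compound added, incubated 24 h at 37 °C. Luciferase reagent, 10 min ambient, then luminescence.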
ELG1 genotoxic – inducers of genotoxicity in HEK293T ELG1-luciferase cells; 1.3% of 330,000 active; HEK293T ELG1-luciferase reporter, luminescence, 16 h; AID 504466; Potency, µM (doses to about 46 µM), actives largely listed as activators; further: nearly all actives have a fitted effect of over 60% in size
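Genotoxic stress is detected as increased luminescence from luciferase-tagged ELG1 in HEK293T cells, measured with ONE-Glo after a 16 hr treatment at 37 °C.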
Rab9 promoter act – activates the Rab9 promoter; Huh7 Rab9 promoter-luciferase reporter, luminescence, 24 h; Potency, µM (titrated, usually from 9.22 µM), hits mostly activators; 2.8% of 320,000 active; AID 485297; further: nearly all actives have a fitted effect of over 60% in size
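Huh7 reporter line, Rab9 promoter upstream of luciferase. Compound exposure 24 h at 37 °C in reduced-serum medium with 10% FBS. Read-out: luminescence.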
SMN2 splice enh – SMN2 splice variant enhancement | HEK293 SMN2-luciferase splicing reporter, luminescence, 30-36 h | Potency, µM (highest dose often 46.1 µM), most hits filed as activators | 2.8% of 210,000 active; further: nearly all actives have a fitted effect of over 55% in size
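HEK293 cells carry an SMN2 minigene-luciferase reporter in which exon 7 inclusion puts luciferase in frame. Cells were seeded at 2000 cells/well, attached for 10-12 hours, then exposed to compounds for 30-36 hours at 37C before ONE-Glo luminescence.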
Hits are given with their value. Hits are enriched below; roughly 9.2% of the tested compounds scored in any of these assays. The call rests on the fitted dose curve; in most records, active means well fitted curve in the direction sought with a large enough effect; inconclusive means small, poorly fitted or top-dose-only effect, or another doubt; inactive means no such curve, though single readings can be large; an effect the other way counts as inactive or inconclusive.

Screening NS(=O)(=O)c1ccc(NC(=O)COC(=O)COc2ccc3ccccc3c2)cc1 returned ELG1 DNA repair inactive, FLuc modulator inconclusive, NPC1 promoter act inactive, ELG1 genotoxic inactive, Rab9 promoter act inactive and SMN2 splice enh inactive.
Screening Cc1ccc(C(=O)Nc2ccccc2C(=O)NCC2CCCO2)cc1 (centres undefined) returned ELG1 DNA repair inconclusive, FLuc modulator 15.1µM, NPC1 promoter act inactive, ELG1 genotoxic inactive and Rab9 promoter act inactive.
`CCN(CC)C(=O)CSc1nc(COc2ccccc2)nc2ccccc12` gave ELG1 DNA repair 23µM, FLuc modulator inactive, NPC1 promoter act inactive, ELG1 genotoxic inactive and Rab9 promoter act inactive.
Screening COc1ccc(Cn2c(=O)c3cccnc3n(Cc3cccc(OC)c3)c2=O)cc1 returned FLuc modulator inactive and SMN2 splice enh inactive.
O=C(CNS(=O)(=O)c1ccccc1)N1CCc2ccccc2C1 was read as ELG1 DNA repair inconclusive, FLuc modulator inconclusive, NPC1 promoter act inconclusive, ELG1 genotoxic inactive and Rab9 promoter act inconclusive.
COc1ccc(-c2ccc(-c3cc(=O)oc4cc(OC)c(OC)c(OC)c34)cc2)cc1OC was read as ELG1 DNA repair 10µM and ELG1 genotoxic inactive.
For Nc1ccc2nn(-c3ccc(F)cc3)nc2c1 the results were ELG1 DNA repair inconclusive, FLuc modulator 4.3µM, NPC1 promoter act 0.89µM, ELG1 genotoxic 3.3µM and Rab9 promoter act 1.4µM.
For COc1cc(C2NC(=S)NC(C)=C2C(=O)Nc2ccc(C)cc2)ccc1O (centres undefined) the results were ELG1 DNA repair inconclusive, FLuc modulator inconclusive, NPC1 promoter act inconclusive, ELG1 genotoxic inactive and Rab9 promoter act 2.2µM.
Cc1ccc(Cn2cnc3nc4c(cc3c2=O)CC(C)CC4)cc1 (centres undefined) was read as FLuc modulator 12µM.
`Cc1cc(C(=O)NC2CCCc3c2cnn3-c2ccccc2F)nc(C)n1` (centres undefined) gave ELG1 DNA repair 13µM, FLuc modulator inactive, NPC1 promoter act inactive, ELG1 genotoxic inactive and Rab9 promoter act inactive.
For O=C(O)CCCC(=O)Nc1cccc(C(=O)Nc2ccccc2C(=O)O)c1 the results were ELG1 DNA repair inactive, FLuc modulator inconclusive, NPC1 promoter act inactive, ELG1 genotoxic inactive and Rab9 promoter act inactive.
`CC1(/[N+]([O-])=C\c2ccccc2F)CCCCC1=O` (centres undefined) gave ELG1 DNA repair inactive, FLuc modulator inactive, NPC1 promoter act inactive, ELG1 genotoxic inactive and Rab9 promoter act inactive.
Screening O=C(CN1C(=O)CSc2ccc(S(=O)(=O)N3CCCC3)cc21)NCc1ccccc1Cl returned FLuc modulator inactive.
For Cc1cc(N=Nc2ccc(Cl)cc2)cc(CN2CCOCC2)c1O the results were ELG1 DNA repair inactive, FLuc modulator 17µM, NPC1 promoter act inactive, ELG1 genotoxic inactive and Rab9 promoter act inactive.
`Cc1c(C(=O)N2CCCC2)oc2c1-c1nn(CC(=O)NCc3cccc(Br)c3)cc1CC2` gave FLuc modulator inactive.
`CN(CC(=O)Nc1cccc(F)c1)C(=O)/C=C/c1cc(Br)ccc1OC(F)F` gave ELG1 DNA repair inactive, FLuc modulator inactive, NPC1 promoter act inactive, ELG1 genotoxic inactive and Rab9 promoter act inactive.
COc1c2ccoc2nc2c(OC)c(OC[C@H](O)C(C)(C)O)ccc12 was read as SMN2 splice enh inactive.
For O=C(Nc1ccc(SC(F)F)cc1)c1cc(-c2ccc3c(c2)OCCO3)on1 the results were FLuc modulator 5.4µM.
Screening Cc1cc(C)n(-c2nc(NCCCO)c3c4c(sc3n2)CCCC4)n1 returned ELG1 DNA repair inconclusive, FLuc modulator 21µM, NPC1 promoter act inactive, ELG1 genotoxic inactive, Rab9 promoter act inactive and SMN2 splice enh inactive.
`COC(=O)Cn1c(=NC(=O)c2cc(OC)cc(OC)c2)sc2cc(OC)ccc21` gave ELG1 DNA repair inconclusive, FLuc modulator inactive, NPC1 promoter act inactive, ELG1 genotoxic inactive, Rab9 promoter act inactive and SMN2 splice enh inactive.
N#Cc1c(SCC(=O)Nc2nc3ccccc3s2)sc2c(O)cc(=O)[nH]c12 was read as ELG1 DNA repair inconclusive, FLuc modulator 2.4µM, NPC1 promoter act inactive, ELG1 genotoxic inactive and Rab9 promoter act inactive.
For CC1(C)CNC(=O)c2sc(NC(=O)c3ccccc3)nc2C1 the results were ELG1 DNA repair inconclusive, FLuc modulator inconclusive, NPC1 promoter act inconclusive, ELG1 genotoxic inactive, Rab9 promoter act inconclusive and SMN2 splice enh 11µM.
Screening Cc1sc(NC(=O)c2ccc(Cl)s2)c(C(N)=O)c1C returned ELG1 DNA repair inconclusive, FLuc modulator 2.39µM, NPC1 promoter act inconclusive, ELG1 genotoxic 1.64µM, Rab9 promoter act inconclusive and SMN2 splice enh 10µM.
For CCOc1ccc(OCc2ccc(C(=O)Nc3cc(OC)c(OC)c(OC)c3)o2)cc1 the results were FLuc modulator inactive and SMN2 splice enh inactive.
Screening O=C(C[C@H]1C/C=C\C[C@@H](Cc2ccc(F)cc2)C(=O)OC[C@@H](Cc2c[nH]c3ccccc23)NC1=O)NCCO returned ELG1 DNA repair inactive and ELG1 genotoxic inactive.
Screening Cc1cccc(NC(=O)c2ccco2)c1C returned ELG1 DNA repair inactive, FLuc modulator inactive, NPC1 promoter act inactive, ELG1 genotoxic inactive and Rab9 promoter act inactive.
`CCOC(=O)C1CCCN(C(=O)c2ccc3c(c2)N(Cc2ccccc2F)C(=O)c2ccccc2S3=O)C1` (centres undefined) gave FLuc modulator inactive and SMN2 splice enh inactive.
Screening CCc1cc(C(=O)O)c(NC(=O)c2cc(OC)c(OC)c(OC)c2)s1 returned ELG1 DNA repair inconclusive, FLuc modulator 8.49µM, NPC1 promoter act inactive, ELG1 genotoxic inconclusive, Rab9 promoter act inactive and SMN2 splice enh inactive.
Screening COc1cc2ncnc(NCc3ccco3)c2cc1OC returned ELG1 DNA repair inconclusive, FLuc modulator inactive, NPC1 promoter act inactive, ELG1 genotoxic inactive, Rab9 promoter act inactive and SMN2 splice enh inactive.
For O=C(N/N=C/c1cccc(F)c1)NC1CCCCC1 the results were ELG1 DNA repair inconclusive, FLuc modulator inconclusive, NPC1 promoter act inactive, ELG1 genotoxic inactive, Rab9 promoter act inactive and SMN2 splice enh inactive.
Screening CCc1ccc(NC(=O)c2ccc(F)c(S(=O)(=O)N3CCC4(CC3)OCCO4)c2)cc1 returned FLuc modulator inactive.

From PubChem BioAssay
